# Reference: paper PMC7155171, “Probing the Open Global Health Chemical Diversity Library for Multistage-Active Starting Points for Next-Generation Antimalarials” (ACS Infectious Diseases, 2020)
# Legend:
# [1] = system: P. berghei liver stage (PbLuc); set-up: species or system HepG2-A16-CD81; P. berghei luciferase sporozoite infection of hepatocytes, liver stage luminescence; details: inhibitor; for PbLuc primary screen (10uM): inhibition % (n=1): 48 h
# [2] = system: HepG2-A16-CD81 hepatocytes; set-up: Uninfected hepatocyte viability, CellTiter-Glo luminescence; details: cytotoxicity primary screen, inhibitor
Structure (SMILES),PbLuc primary screen (10uM): inhibition % (n=1) [1] [%],PbLuc primary screen (2uM): inhibition % (n=1) [1] [%],HepG2 toxicity primary screen (10uM): inhibition % (n=1) [2] [%]
CCCc1nn(C)c(N)c1-c1ccc2c(c1)OCO2 [DDD01074641],27.6,5.918,-51.45
Cc1[nH]n(Cc2ccc(F)cc2)c2nnc(N)c1-2 [DDD01012470],78.2,11.14,1.11
Cc1[nH]n(C2CCS(=O)(=O)C2)c(=O)c1Cc1ccc(Br)cc1 (stereo not drawn) [DDD01026979],43.4,14.54,-41.615
Cn1cc(C(=O)N2CCCC(c3cc(=O)n(C)[nH]3)C2)cn1 (stereo not drawn) [DDD01060486],19.6,27.39,-21.6
CCc1c(C)[nH]c2cc(C3CCN(CCc4ccccc4)C3)nn2c1=O (stereo not drawn) [DDD01060567],83.3,20.31,-20.1
Fc1cccc(C2=NN=CC2=C2NC(CN3CCOCC3)=NO2)c1 [DDD01244908],13.7,24.36,-7.58
CCC(CO)N(Cc1cccnc1)C(=O)c1ccc(C(F)(F)F)[nH]c1=O (stereo not drawn) [DDD01253913],-28.9,20.89,-1.12
CCc1nn2c(N)c(C#N)nnc2c1-c1ccc(OC)cc1 [DDD01035159],22.9,19.08,-3.73
Cc1[nH]n(C2CCS(=O)(=O)C2)c(=O)c1Cc1ccccc1 (stereo not drawn) [DDD01026976],36.9,-17.38,-44.6
CCC(=O)Nc1[nH]nc2c1c(C)nn2Cc1cccc(OC)c1 [DDD01063148],-31,15.82,-9.24
Cc1[nH]c2cc(C3CCN(Cc4cccc(F)c4F)C3)nn2c(=O)c1C (stereo not drawn) [DDD01270135],90.4,18.8,0.333
COc1cc(F)ccc1-c1nc2c(C3CC3)[nH]n(C)c-2n1 [DDD01248843],-24.9,-27.89,-1.72
CCc1c(C)nn2c(=O)cc(C3CCN(C(=O)c4ccn(C)n4)C3)[nH]c12 (stereo not drawn) [DDD01056907],3.623,-25.98,7.915
COc1cc2c(cc1-c1nc3c[nH]n(C(C)C4CC4)c-3n1)OCO2 (stereo not drawn) [DDD01244142],34,67.28,4.82
